Reference: PubChem BioAssay AID2113 (National Center for Advancing Translational Sciences (NCATS), 2009)
Results filed as inconclusive are left out. A number with no mark means an inactive call. Active and inactive are the calls of the source. Calls follow the shape of the dose curve; as a rule, active = well fitted curve in either direction with a large enough effect; inconclusive = small, poorly fitted or top-dose-only effect; inactive = no such curve, though single readings can be large or run the other way.

molecular target: Lysosomal alpha-glucosidase (Homo sapiens) (UniProt P10253); assay: Confirmation of Inhibitors and Activators of Human alpha-Glucosidase From Spleen Homogenate; details: alpha-glucosidase enzyme activity; series mostly up to 60.5 µM; activity change, both directions: at the top concentration; also: 0% is about no effect
Text: NIH Chemical Genomics Center [NCGC]
NIH Molecular Libraries Probe Production centers Network [MLPCN]
Assay Submitter (PI): Wei Zheng
Alpha-glucosidase is responsible for hydrolysis of terminal, non-reducing 1,4-linked alpha-D-glucose residues with release of alpha-D-glucose. It is a lysosomal hydrolase that is required for the degradation of a small percentage (1-3%) of cellular glycogen in human. Deficiency of this enzyme results in glycogen-storage disease type II (GSDII), also referred to as Pompe disease, an autosomal recessive disorder. Structurally normal glycogen is accumulated in lysosomes and cytoplasm in affected patients, primarily in muscle tissues. Excessive glycogen storage within lysosomes may interrupt normal functioning of other organelles and leads to cellular injury. In turn, this leads to enlargement and dysfunction of the entire organ involved (eg, cardiomyopathy and muscle weakness).
It has reported that the improper folding and trafficking of alpha-glucosidase resultinged from the genetic mutations may account for a significant number of Pomrope patients. […] We optimized this alpha-glucosidase assay in 1536-well plate format for identifying the novel small molecule inhibitors with the structures other than the sugar analogs in order to develop the new pharmacological chaperones. In particular, this assay is directed towards discovering compounds active in a more natural setting, tissue homogenate, that may have been missed by screens of the purified enzyme under more stringent conditions. This assay attempted to confirm hits from the primary screening.
NCGC Assay Protocol Summary:
This is a fluorogenic enzyme assay with 4-methylumbelliferyl-alpha-D-glucopyranoside as the substrate and human spleen homogenate containing alpha-glucosidase as the enzyme preparation. Upon hydrolysis of this fluorogenic substrate, the resulting product, 4-methylumbelliferone (which excites at 365 nm and emits at 440 nm) can be detected by a fluorescence plate reader. Data were normalized to the controls for basal activity (without enzyme) and 100% activity (with enzyme). The AC50 values were determined from concentration-response data modeled with the standard Hill equation.
Assay buffer: 50 mM citric acid (titrated with potassium phosphate to pH 5.0), 0.01% Tween-20 (pH 5.0 is an optimal condition for this enzyme assay)
1536-well assay protocol for the alpha-glucosidase from human spleen homogenate:
(1) Add 2 ul/well spleen homogenate (1 ug)
(2) Add 23 nL compounds in DMSO solution. The final titration was 0.5 nM to 58 uM.
(3) Add 2 ul of substrate (1 mM final)
(4) Incubate at 37 C for 40 min
(5) Add 2 ul stop solution (1M NaOH and 1M Glycine mixture, pH 10)
(6) Detect the assay plate in a ViewLux plate reader (PerkinElmer) with Ex=365 nm and Em=440nm.
Keywords: Alpha-glucosidase, Pompe Disease, pharmacological chaperone, chaperone therapy, high throughput screening, alpha-glucosidase inhibitor, MLSMR, MLSCN, NIH Roadmap, qHTS and NCGC

Row | SMILES | activity change, both directions | outcome
1 | CCCCC/C=C\C/C=C\C/C=C\C/C=C\CCCC(=O)NCCCC(=O)O | -9.01% | 
2 | Cc1cc(/C=C2\C(=O)NC(=O)N(c3ccc(F)cc3)C2=O)c(C)n1-c1ccc(C(=O)O)cc1 | -12.7% | 
3 | Cc1cc(C(=O)CS(=O)(=O)c2ccc(F)cc2)cc(C)c1OC(=O)N(C)C | 1.6% [at 31.5 µM] | 
4 | OC[C@@H]1[C@@H](O)[C@H](O)[C@H]2[C@@H](O)CCN21 | -42.7% | 
5 | COc1ccc(Cc2nccc3cc(OC)c(OC)cc23)cc1OC | -1.95% | 
6 | CC(C)(C)c1cc(C=C(C#N)C#N)cc(C(C)(C)C)c1O | 2.31% | 
7 | O[C@H]1[C@H](O)[C@@H](O)CN2CC[C@H](O)[C@H]12 |  | inactive
8 | O=C(O)c1ccccc1-c1c2cc(Br)c(=O)cc-2oc2[c]([Hg])c(O)c(Br)cc12 | -2.07% [at 286 µM] | 
9 | CC(=O)Nc1ccc(OC(=O)c2ccccc2N)cc1 | 6.2% [at 31.5 µM] | 
10 | Cc1cc(/C=C2/C(=O)NC(=O)N(Cc3ccco3)C2=O)c(C)n1-c1ccc(C(=O)O)cc1 | -16.4% | 
11 | CC(=O)[O][Hg][c]1ccccc1 | 5.66% [at 286 µM] | 
12 | C/C(O)=C(/C#N)C(=O)Nc1cc(Br)ccc1Br | -58.7% | 
13 | CCOc1ccc2cc(C#N)c(=O)oc2c1 | 2.73% | 
14 | C/C=C(/C)C(=O)O[C@H]1C(C)=C2C([C@@H]1OC(=O)CCCCCCC)[C@@](C)(OC(C)=O)C[C@@H](OC(=O)CCC)[C@@]1(O)[C@H]2OC(=O)[C@@]1(C)O (stereo not given in full) | -6.96% | 
15 | O[C@@H]1[C@H](O)[C@H]2[C@@H](O)CCN2C[C@@H]1O | -100% [at 286 µM] | 
